The full list was thinned out, with hits kept by preference.
RE007 growth inh: less growth of the S. pombe RE007 Vpr strain. S. pombe RE007 Vpr strain, BacTiter-Glo ATP luminescence, 24 h. Potency, µM (highest dose often 92.2 µM), most hits filed as inhibitors. actives 0.21% (n = 360,000). AID 651644; active = well fitted falling curve with a large enough effect; inconclusive = small, poorly fitted or top-dose-only effect; inactive = no such curve, though single readings can be large or run the other way; also: nearly all actives have a fitted effect of over 50% in size
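Fission yeast RE007 carrying one integrated HIV-1 vpr copy, seeded at OD 0.01 in PMG+AL medium with 23 nL pinned compound. Grown 24 h at 30 degrees; viability read by BacTiter-Glo luminescence after 5 min.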
LmPK inh: inhibitors of Leishmania mexicana pyruvate kinase; AID 1721; Q27686; purified LmPK, Kinase-Glo ATP luminescence, 1 h; Potency, µM (highest dose often 57.5 µM), actives largely listed as inhibitors; actives 0.37% (n = 290,000)
Target sequence (Q27686 whole entry, looked up): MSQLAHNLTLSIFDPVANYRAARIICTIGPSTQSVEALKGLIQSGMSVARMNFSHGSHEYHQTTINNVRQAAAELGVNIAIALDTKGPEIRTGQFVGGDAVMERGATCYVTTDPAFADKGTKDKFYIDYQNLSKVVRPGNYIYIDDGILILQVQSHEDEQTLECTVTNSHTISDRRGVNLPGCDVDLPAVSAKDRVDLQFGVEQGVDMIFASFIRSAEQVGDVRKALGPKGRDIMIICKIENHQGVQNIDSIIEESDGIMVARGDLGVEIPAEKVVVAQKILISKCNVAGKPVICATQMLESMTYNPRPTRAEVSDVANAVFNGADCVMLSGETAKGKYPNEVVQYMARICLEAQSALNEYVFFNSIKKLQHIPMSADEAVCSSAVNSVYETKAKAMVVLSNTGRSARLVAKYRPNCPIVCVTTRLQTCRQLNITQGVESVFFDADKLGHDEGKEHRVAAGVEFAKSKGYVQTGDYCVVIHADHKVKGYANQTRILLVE
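In 50 mM imidazole pH 7.2 with 7 mM MgCl2, LmPK (0.1 nM) turned over PEP (0.5 mM) and ADP (0.1 mM) for 1 h at room temperature. Luciferase read-out of ATP.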
CHX counter: counter-screen hit for Shiga toxin inhibitors, cycloheximide; cell reporter, cycloheximide protein synthesis inhibition counterscreen; max response, %; actives 12% (n = 300,000); AID 2314; in the data active = max response mostly above about 13%, no sharp cut-off; inactive = mostly below about 14%; also: read at 38.3 µM for the half of the compounds with a filed dose
FBPA Giardia inh: inhibitors of Giardia lamblia fructose-1,6-bisphosphate aldolase; actives 0.71% (n = 290,000); Potency, µM (top dose mostly 59.6 µM), most hits filed as inhibitors; purified Giardia FBPA; A8B2U2; AID 2451; also: nearly all actives have a fitted effect of over 55% in size
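40 nM FBPA preincubated 10 min at RT with compound (up to 57.5 uM final), then substrate plus GAPDH/TPI/NAD/arsenate coupling and diaphorase/resazurin added. Fluorescence read after 20 min at RT, 525/598 nm.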
TbPYK inhibitor: inhibitors of Trypanosoma brucei pyruvate kinase; TbPYK enzyme, Kinase-Glo Plus ATP luminescence, 45 min; Potency, µM (series often up to 76.8 µM), actives largely listed as inhibitors; actives 0.12% (n = 410,000); also: nearly all actives have a fitted effect of over 50% in size
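In this concentration-response screen, enzyme-free wells defined baseline while DMSO plates tracked drift. Each reaction combined TbPYK, substrate, compound and 130 uM ADP for 45 min at room temperature. Kinase-Glo Plus luminescence gave the signal.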
Shiga toxin inh: Shiga toxin inhibition; actives 9.2% (n = 290,000); AID 2315; inhibition, % at 38.7 µM; Vero cells, Shiga toxin protein synthesis inhibition reporter; in the data active = inhibition mostly above about 28%, no sharp cut-off; inactive = mostly below about 43%
Numbers stand for hits; n = inactive; u = inconclusive; x = no result given; ! = not confirmed by another sample. Unless noted, calls follow the shape of the dose curve; as a rule, active = well fitted curve in the direction sought with a large enough effect; inconclusive = small, poorly fitted or top-dose-only effect, or another doubt; inactive = no such curve, though single readings can be large; an effect the other way counts as inactive or inconclusive.

SMILES | RE007 growth inh | LmPK inh | CHX counter | FBPA Giardia inh | TbPYK inhibitor | Shiga toxin inh
COc1ccccc1CNc1nc2ccccc2c2nc(-c3cccnc3)nn12 | x | x | x | x | n | x
CCOC(=O)c1cnc2c(OC)cccc2c1Nc1ccc2c(c1)OCCO2 | n | n | 28.7 | n | n | 27.8
O=C(Nc1ccc2nc(SCCOc3ccccc3)sc2c1)c1ccccc1F | x | x | x | x | n | x
CCN(CC)c1ccc(NC(=O)COC(=O)/C=C/c2nc3ccccc3s2)cc1 | n | n | 14 | n | n | n
CC(=O)Nc1ccccc1OCc1nnc(-c2ccccc2Cl)o1 | n | n | n | n | n | n
Cc1c(/C=N\NC(=O)c2csc3ccccc23)cnn1C | n | n | n | n | n | 27
O=C(COc1ccc(F)cc1)OCc1cc(=O)n2nc(C3CCCCC3)sc2n1 | x | x | x | x | n | x
Cc1cc(C)nc(NC(=O)c2ccc(C)o2)n1 | n | n | n | x | n | n
CC(C)CCNC(=S)Nc1ccc(Br)cc1 | n | n | 30 | n | n | 48
COc1cccc(NC(=O)c2cnc(SC)nc2)c1 | n | n | 21.3 | n | n | n
CC(C)CC1NC(=O)N(CC(=O)Nc2cc(F)ccc2F)C1=O (configuration not stated) | n | x | x | x | n | x
NC(=S)Nc1cnc2ccccc2c1 | n | n | 27 | n | n | 56
O=C(c1ccco1)N1CCN(S(=O)(=O)c2c(Cl)cccc2Cl)CC1 | n | n | n | n | n | x
O=C(Nc1ccc2nc3n(c(=O)c2c1)CCCCC3)c1cc([N+](=O)[O-])ccc1F | n | n | 37 | x | n | 32
CCOc1ccc(OCC)c(NC(=O)CCc2c(C)nc3c(c2C)c(=O)n(C)c(=O)n3C)c1 | x | x | x | x | n | x
CN1CCN(S(=O)(=O)c2ccc(NC(=S)NC(=O)c3ccccc3)cc2)CC1 | n | n | 20.7 | u | n | n
C[C@]12CCC(=O)CC1=CCC1C3CC=C(C#N)[C@@]3(C)CC[C@@]12O (some centres not stated) | n | n | n | n | n | n
CCOc1ccc2ccc(OCC)c(/C=N/n3cnnc3)c2c1 | n | n | 9.4 | n | n | n
CCCCOc1ccccc1NC(=O)CC1Sc2ccccc2NC1=O (configuration not stated) | x | x | x | x | n | x
O=C(NN=C1CCCCCC1)c1cccs1 | n | n | 61.4 | n | n | 92.1
CCOc1ccc2nc(Cl)c(/C=C/C(=O)c3ccco3)cc2c1 | n | n | n | n | n | n
CCN(CC)S(=O)(=O)c1cccc(C(=O)N2CCCc3ccccc32)c1 | n | n | 21 | n | n | 38
CCN(CC)c1ccc(C2Nc3cccc4cccc(c34)N2)c(O)c1 | n | n | 27 | u | n | 51
CC(C)(C)CN1C(=O)C(=O)NC[C@@H]1CCCCN | n | x | x | x | n | x
C/C(=N\NC(=O)CN(c1ccc(Oc2ccccc2)cc1)S(C)(=O)=O)C(C)(C)C | n | n | 33 | n | n | n
SMILES | RE007 growth inh | LmPK inh | CHX counter | FBPA Giardia inh | TbPYK inhibitor | Shiga toxin inh
O=C(/C=C/c1ccc(Cl)cc1)NCCSc1ccccc1 | n | n | n | n | n | n
C=CCNC(=O)c1scc2c1CCCC2 | n | n | 16 | n | n | n
COc1ccc(CNC(=O)Cc2c(C(=O)O)c(C)cn2C)cc1 | x | x | x | x | n | x
O=C(Cc1ccccc1[N+](=O)[O-])Nc1ccc2c(c1)OCO2 | n | n | 17 | n | n | n
Cc1cc(C)n(-c2ccc(C(=O)NC3=NCCS3)cc2)n1 | n | n | 41 | n | n | 92
COc1ccccc1NC(=O)c1ccc(COc2ccccc2Br)o1 | n | n | n | n | n | n
COc1cccc(C(=O)Nc2cccnc2)c1 | n | n | 48.3 | n | n | n
Cc1nc(NC(=O)C2CC2)sc1C(=O)Nc1ccccc1 | n | n | n | n | n | n
CCC(CC)CN1CCN=C1Nc1ccccc1 | n | x | x | x | n | x
COc1ccc(C(=O)NNC(=O)C(=O)/C=C(\O)c2ccc(C)cc2)cc1 | n | n | n | n | n | n
C=CCN(CC=C)C(=O)c1cccc(OC2CCN(S(=O)(=O)N(C)C)CC2)c1 | n | n | n | n | n | n
COc1ccccc1OCCSc1nc2ccc([N+](=O)[O-])cc2s1 | n | n | 10.3 | n | n | n
Cc1cc(-c2ccc(C)c(S(=O)(=O)Nc3ccccc3C(F)(F)F)c2)on1 | x | x | x | x | n | x
CCOC(=O)N1CCc2c(sc3c2c(=O)n(-c2ccc(CC)cc2)c(=O)n3CC(=O)Nc2ccc(C)cc2)C1 | x | x | x | x | n | x
COc1ccc(CCN2C(=O)CSC2c2ccc(F)cc2)cc1 (configuration not stated) | n | n | n | n | n | n
CCn1cnc2sc(C(=O)Oc3cccc(C)c3)c(C)c2c1=O | n | n | 29 | n | n | 79
Cc1ccc(-c2nc3c4ccccc4ccn3c2CN2CCCCC2)cc1 | n | n | 32.4 | n | n | 58.8
Cn1cnc2cc(NCc3ccccc3O)ccc21 | n | n | 61.1 | n | n | 113.7
Cc1ccc(CN2C(=O)CCC2C(=O)NCCN(CC(C)C)CC(C)C)cc1 (configuration not stated) | n | n | 26 | n | n | n
CCc1cccc(C)c1NC(=O)c1cc(C)nc2c1c(C)nn2-c1cccc(Cl)c1C | x | x | x | x | n | x
Cc1noc(C)c1N=Nc1ccccc1C(=O)O | n | n | n | n | n | n
COC(=O)C(C)Sc1n[nH]c(=S)s1 (configuration not stated) | n | n | n | u | u | n
CNC(=S)N/N=C/c1cn(CCOc2cccc(OC)c2)c2ccccc12 | n | n | n | n | n | 103
CCn1c(=O)c(C(=O)CN(C)CC(=O)Nc2cccc(F)c2)c(N)n(Cc2ccccc2)c1=O | n | x | x | x | n | x
CSc1ncccc1C(=O)OCc1ccccc1 | n | n | 31.3 | n | n | 87.0
SMILES | RE007 growth inh | LmPK inh | CHX counter | FBPA Giardia inh | TbPYK inhibitor | Shiga toxin inh
CC(C)(C)c1ccc(/C=C2\SC(=O)N(CCNC(=O)c3cccc(S(=O)(=O)N4CCOCC4)c3)C2=O)cc1 | n | n | 69 | n | n | 131
Cc1ccc(NC(=O)c2cc(-c3ccc(F)cc3)on2)cc1C | n | n | 20 | n | n | n
CC1CCC/C(=C\Nc2ccc(C(=O)O)cc2)C1=O (configuration not stated) | n | n | 37 | n | n | 55
Cc1cc(C(=O)CN2C(=O)NC3(CCCCC3C)C2=O)c(C)n1Cc1cccs1 (configuration not stated) | n | n | 101 | n | n | 75
CCCNC(=O)Cn1nc(-c2ccc(C)c(C)c2)c2cnc3ccc(F)cc3c21 | x | x | x | x | n | x
CN(C)C(=O)CSc1nnc(CCN)o1 | n | n | n | n | n | n
O=C(N/N=C/c1ccc(Br)s1)c1ccco1 | n | n | 55 | n | n | 91
Cn1cnc(S(=O)(=O)N2CCCCC2c2cc(C(=O)Nc3ccc(F)c(Cl)c3)no2)c1 (configuration not stated) | n | x | x | x | n | x
COC(=O)c1cc(Cl)ccc1NC(=O)Cn1c(C)cc(C)c(C#N)c1=O | x | x | x | x | n | x
C=CCn1c(COC)nnc1SCC(=O)c1ccc(F)cc1 | n | n | 16 | n | u | 44
Cc1cc(C)c2sc(NC(=O)C3CC3)nc2c1 | n | n | 26.5 | n | n | 42.4

Screening data (PubChem)
